Source: PubChem BioAssay
Where “and” joins values, the source holds several entries; their conditions need not be identical. Identical values can stand only once. For some assays here: Entries with a potency or affinity are not part of this list. More than one record can exist for a structure, and the calls need not agree. Calls of active or inactive are those of the source. Unless noted, no rule for the calls is given here.

Tests used:
[1] = antimalarial activity against Dd2 strain (AID 2302;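 active = growth inhibition above 50% at the single 2 µM test dose, taken to imply half-maximal potency below 2 µM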;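 also: 0% = DMSO untreated growth and 100% = chloroquine plus artemisinin killed control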); settings: P. falciparum Dd2 in RBCs, LDH growth readout, 72 h; at 2 µM; stronger effect = higher value
[2] = HepG2 cytotoxicity, primary screen, cytotoxicity control for P. falciparum antimalarial project, cell-based, ATP luminescence (AID 2303;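 active = inhibition above 50%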;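 also: 0% = DMSO wells and 100% = digitonin-killed cells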); settings: HepG2 viability, 24-48 h, at 10 µM, stronger effect = higher value
[3] = molecular target: L-lactate dehydrogenase (Plasmodium falciparum (isolate CDC / Honduras)) (UniProt Q27743); assay: PfLDH activity inhibition – cell lysate, 3D7 strain, counter-screen for P. falciparum growth inhibition project (AID 2304);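 also: 0% = vehicle and 100% = reference inhibitor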; settings: P. falciparum 3D7 crude extract, LDH APAD/NBT absorbance; at 2 µM; stronger effect = higher value
Chain of L-lactate dehydrogenase (Plasmodium falciparum (isolate CDC / Honduras)) (Q27743 whole entry, looked up): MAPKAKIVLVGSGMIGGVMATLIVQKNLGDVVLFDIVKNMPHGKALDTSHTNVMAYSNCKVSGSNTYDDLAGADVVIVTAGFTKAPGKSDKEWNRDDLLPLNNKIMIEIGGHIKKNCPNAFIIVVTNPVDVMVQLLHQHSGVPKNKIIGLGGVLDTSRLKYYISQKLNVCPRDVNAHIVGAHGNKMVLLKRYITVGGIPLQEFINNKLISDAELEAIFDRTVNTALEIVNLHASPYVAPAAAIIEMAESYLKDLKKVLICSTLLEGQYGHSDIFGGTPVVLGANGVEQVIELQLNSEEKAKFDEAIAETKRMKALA

[4] = inhibition of 3D7 malaria parasite growth – strain 3D7 (AID 2306);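 also: 0% = DMSO wells and 100% = chloroquine plus artemisinin control wells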; settings: P. falciparum 3D7 erythrocytic growth, LDH absorbance, 72 h; at 2 µM; stronger effect = higher value
[5] = molecular target: Calcium-dependent protein kinase 1 (Plasmodium falciparum (isolate 3D7)) (UniProt P62344); assay: PfCDPK1 kinase inhibitors, biochemical, TCAMS library (AID 1159585; cut-off not given, nearly all actives have IC50 up to about 0.98 µM;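 also: inhibitors leave more ATP so luminescence rises with inhibition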); settings: recombinant PfCDPK1, Kinase-Glo ATP depletion luminescence
Chain of Calcium-dependent protein kinase 1 (Plasmodium falciparum (isolate 3D7)) (P62344 whole entry, looked up): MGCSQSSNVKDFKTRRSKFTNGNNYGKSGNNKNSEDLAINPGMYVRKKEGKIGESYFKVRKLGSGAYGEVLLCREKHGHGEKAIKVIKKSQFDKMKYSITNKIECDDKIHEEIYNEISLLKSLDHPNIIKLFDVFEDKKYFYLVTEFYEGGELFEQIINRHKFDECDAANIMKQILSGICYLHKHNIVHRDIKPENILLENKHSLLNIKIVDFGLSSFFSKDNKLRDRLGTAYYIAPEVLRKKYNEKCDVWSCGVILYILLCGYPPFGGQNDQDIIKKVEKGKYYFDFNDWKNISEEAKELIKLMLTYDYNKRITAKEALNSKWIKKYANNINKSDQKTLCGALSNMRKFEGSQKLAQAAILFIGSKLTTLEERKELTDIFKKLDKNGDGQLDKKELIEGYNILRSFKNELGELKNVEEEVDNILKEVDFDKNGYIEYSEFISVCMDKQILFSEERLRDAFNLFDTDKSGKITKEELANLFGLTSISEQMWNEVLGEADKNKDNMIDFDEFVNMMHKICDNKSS

[6] = molecular target: Plasmodium falciparum protein kinase 6 (PK6, PF3D7_1337100) (UniProt Q8IDW1); assay: PfPK6 kinase inhibitors, biochemical, TCAMS library (AID 1159586); settings: recombinant PfPK6, Kinase-Glo ATP depletion luminescence
Chain of Plasmodium falciparum protein kinase 6 (PK6, PF3D7_1337100) (Q8IDW1 1-305): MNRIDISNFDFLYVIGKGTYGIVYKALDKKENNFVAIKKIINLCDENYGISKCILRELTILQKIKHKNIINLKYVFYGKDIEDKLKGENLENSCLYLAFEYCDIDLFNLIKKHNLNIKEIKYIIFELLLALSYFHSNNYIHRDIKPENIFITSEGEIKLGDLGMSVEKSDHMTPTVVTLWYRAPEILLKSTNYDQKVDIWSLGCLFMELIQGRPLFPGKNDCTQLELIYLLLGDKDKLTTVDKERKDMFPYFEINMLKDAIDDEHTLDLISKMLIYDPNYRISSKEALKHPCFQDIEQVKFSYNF

[7] = molecular target: Protein kinase 7 (PK7), Plasmodium falciparum 3D7 (PF3D7_0213400) (UniProt Q7YTF7); assay: inhibition of Plasmodium PK7 catalytic activity – biochemical, TCAMS antimalarial set, Kinase-Glo luminescence (AID 1159587); settings: recombinant PfPK7, Kinase-Glo ATP depletion luminescence
Chain of Protein kinase 7 (PK7), Plasmodium falciparum 3D7 (PF3D7_0213400) (Q7YTF7 1-343): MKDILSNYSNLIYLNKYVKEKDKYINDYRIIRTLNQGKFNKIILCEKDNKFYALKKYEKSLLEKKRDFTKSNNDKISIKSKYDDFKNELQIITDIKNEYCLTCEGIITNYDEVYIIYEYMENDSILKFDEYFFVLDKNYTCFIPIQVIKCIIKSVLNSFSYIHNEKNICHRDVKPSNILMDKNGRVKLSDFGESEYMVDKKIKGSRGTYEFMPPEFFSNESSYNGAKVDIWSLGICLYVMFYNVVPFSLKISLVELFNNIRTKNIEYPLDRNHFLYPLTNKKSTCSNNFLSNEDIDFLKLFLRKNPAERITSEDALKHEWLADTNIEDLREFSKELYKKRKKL

[8] = molecular target: Calcium-dependent protein kinase 4 (Plasmodium falciparum (isolate 3D7)) (UniProt Q8IBS5); assay: PfCDPK4 kinase inhibitors, biochemical, TCAMS library (AID 1159588; cut-off not given, nearly all actives have IC50 up to about 0.91 µM); settings: recombinant PfCDPK4, Kinase-Glo ATP depletion luminescence
Chain of Calcium-dependent protein kinase 4 (Plasmodium falciparum (isolate 3D7)) (Q8IBS5 whole entry, looked up): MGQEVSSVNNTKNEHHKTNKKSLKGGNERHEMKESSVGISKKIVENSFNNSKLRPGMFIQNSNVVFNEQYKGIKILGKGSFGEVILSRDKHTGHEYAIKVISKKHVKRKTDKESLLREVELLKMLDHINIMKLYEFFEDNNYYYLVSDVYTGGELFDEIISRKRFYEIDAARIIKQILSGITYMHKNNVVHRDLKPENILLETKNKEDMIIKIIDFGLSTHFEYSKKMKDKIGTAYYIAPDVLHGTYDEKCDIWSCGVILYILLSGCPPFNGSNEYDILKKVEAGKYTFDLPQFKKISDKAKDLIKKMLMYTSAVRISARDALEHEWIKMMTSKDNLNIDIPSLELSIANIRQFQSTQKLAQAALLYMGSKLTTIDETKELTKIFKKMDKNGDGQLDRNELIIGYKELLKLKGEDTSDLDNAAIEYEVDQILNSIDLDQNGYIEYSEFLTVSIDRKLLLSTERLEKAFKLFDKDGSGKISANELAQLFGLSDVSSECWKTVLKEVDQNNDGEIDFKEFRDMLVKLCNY

SMILES	growth inhibition [1]	inhibition [2]	inhibition [3]	growth inhibition [4]	outcome [5]	outcome [6]	outcome [7]	outcome [8]
Cc1nc2ccccc2n1C1C[C@H]2CC[C@@H](C1)N2Cc1nccn1-c1ccccc1 (some centres undefined)	96% (active)	0% (inactive)	-4% (inactive)	94% (active)	inactive	inactive	inactive	inactive
CC(C)(C)c1ccc(Cn2nc(C(=O)N3CCN(C(=O)C4CCCO4)CC3)c3ccccc32)cc1 (centres undefined)	83% (active)	-2% (inactive)	-3% (inactive)	90% (active)	inactive	inactive	inactive	inactive
COC(=O)c1sccc1NC(=S)NC1CCC(CN2CCC(c3c[nH]c4ccccc34)CC2)CC1 (centres undefined)	54% (active) and 49% (inactive)	25% (inactive) and 34% (inactive)	0% (inactive) and -1% (inactive)	97% (active) and 100% (active)	inactive	inactive	inactive	inactive
O=C(/C=C/c1ccc(Cl)c(Cl)c1)NC1CCC(CN2CCC(c3c[nH]c4ccc(O)cc34)CC2)CC1 (centres undefined)	99% (active) and 101% (active)	38% (inactive) and 35% (inactive)	-1% (inactive) and 6% (inactive)	100% (active) and 101% (active)	inactive	inactive	inactive	inactive
CC(=O)C1(c2ccccc2)CCN(CCC2(c3ccc(Cl)c(Cl)c3)CN(C(=O)C3CCCCC3)CCO2)CC1 (centres undefined)	99% (active)	3% (inactive)	-2% (inactive)	100% (active)	inactive	inactive	inactive	inactive
Cc1ccc(C(=O)Nc2ccnc(N(C)C3CCN(Cc4cccc(O)c4)CC3)c2)cn1	1% (inactive)	0% (inactive)	4% (inactive)	90% (active)	inactive	inactive	inactive	inactive
COCCNCc1cccc(-c2ccccc2CN(C(=O)Nc2ccccc2)C2CCN(Cc3ccccc3)CC2)c1	51% (active)	30% (inactive)	1% (inactive)	96% (active)	inactive	inactive	inactive	inactive
O=C(NC1CCC(CN2CCC(c3c[nH]c4ccccc34)CC2)CC1)c1cc(-c2ccccc2Cl)n(-c2cccc(Cl)c2)n1 (centres undefined)	24% (inactive)	58% (active)	4% (inactive)	95% (active)	inactive	inactive	inactive	inactive
O=C(Nc1ccccc1OC(F)(F)F)NC1CCC(CN2CCC(c3c[nH]c4ccccc34)CC2)CC1 (centres undefined)	60% (active) and 70% (active)	33% (inactive) and 35% (inactive)	6% (inactive) and 8% (inactive)	101% (active) and 99% (active)	inactive	inactive	inactive	inactive
O=C(/C=C/c1ccc(Cl)c(Cl)c1)N1CCC(CN2CCC(c3c(-c4ccc(F)cc4)[nH]c4ccccc34)CC2)CC1	98% (active)	19% (inactive)	-3% (inactive)	101% (active)	inactive	inactive	inactive	inactive
O=C(NC1CCN(CC2(c3ccc(Cl)cc3)CCC2)CC1)c1ccn[nH]1	43% (inactive)	-7% (inactive)	-3% (inactive)	96% (active)	inactive	inactive	inactive	inactive
Cc1nc(C)c(-c2ccc(Oc3ccc(OC(F)(F)F)cc3)cc2)c(OC(=O)N(CCNC(C)C)C(C)C)c1Br	97% (active)	35% (inactive)	-2% (inactive)	98% (active)	inactive	inactive	inactive	inactive
CC[C@H]1CN2CC[C@H]1C[C@H]2[C@H](O)c1cc(-c2cccc(Cl)c2)nc2ccc(OC)cc12	99% (active)	16% (inactive)	6% (inactive)	98% (active)	inactive	inactive	inactive	inactive
C#CCN1CCC2=C(C1)c1c(O)cc(C(C)C(C)CCc3ccc(F)cc3)cc1OC2(C)C (centres undefined)	99% (active)	10% (inactive)	3% (inactive)	100% (active)	inactive	inactive	inactive	inactive
Cc1[nH]c2cc(Cl)ccc2c1C1=CCN(CCCCC2(C)C(=O)Nc3ccccc32)CC1 (centres undefined)	90% (active)	-3% (inactive)	0% (inactive)	94% (active)	inactive	inactive	inactive	inactive
CC(Cc1ccc(OCc2ccccc2)c(Cl)c1)NCC(O)c1cccc(C(F)(F)F)c1 (centres undefined)	95% (active)	-2% (inactive)	-4% (inactive)	97% (active)	inactive	inactive	inactive	inactive
CCCCCCCSc1ccc(CC(C)NCC(O)c2cccc(Cl)c2)cc1 (centres undefined)	99% (active)	94% (active)	-3% (inactive)	100% (active)	inactive	inactive	inactive	inactive
Cc1c(C)c2c(c(C)c1O)CC[C@](C)(C(=O)N1CCC(CN3CCC(c4c[nH]c5ccccc45)CC3)CC1)O2	98% (active)	29% (inactive)	2% (inactive)	101% (active)	inactive	inactive	inactive	inactive
Cc1cc(NC(=O)[C@@H](Nc2ccc(C#N)c3ccccc23)C2CCCCC2)ccc1F	83% (active)	10% (inactive)	0% (inactive)	95% (active)	inactive	inactive	inactive	inactive
CC[C@H]1CN2CC[C@H]1C[C@H]2[C@H](O)c1cc(-c2ccc(Cl)c(Cl)c2)nc2ccc(OC)cc12	99% (active)	17% (inactive)	6% (inactive)	98% (active)	inactive	inactive	inactive	inactive
CC(Cc1ccc(SC(C)(C)C)cc1)NCC(O)c1cccc(Cl)c1 (centres undefined)	99% (active)	14% (inactive)	-7% (inactive)	99% (active)	inactive	inactive	inactive	inactive
COC(=O)c1ccc(C[C@@H](C)NC[C@H](O)c2cccc(OCc3ccccc3)c2)cc1	37% (inactive)	11% (inactive)	1% (inactive)	86% (active)	inactive	inactive	inactive	inactive

SMILES	growth inhibition [1]	inhibition [2]	inhibition [3]	growth inhibition [4]	outcome [5]	outcome [6]	outcome [7]	outcome [8]
Oc1cccc(C2CCCN(Cc3cccc4cc[nH]c34)C2)c1 (centres undefined)	82% (active)	16% (inactive)	-2% (inactive)	101% (active)	inactive	inactive	inactive	inactive
CC(C)CNCc1ccc(-c2cccc(CN(C(=O)CCC3CCCC3)C3CCN(Cc4ccccc4)CC3)c2)cc1	92% (active)	62% (active)	-7% (inactive)	101% (active)	inactive	inactive	inactive	inactive
COC(=O)c1ccc(CC(C)NCC(O)c2cccc(Br)c2)cc1 (centres undefined)	88% (active)	-6% (inactive)	-2% (inactive)	99% (active)	inactive	inactive	inactive	inactive
O=C(NC1CCN(CCc2c[nH]c3ccc(F)cc23)CC1)c1ncc(-c2ccccc2)[nH]1	69% (active)	-3% (inactive)	-1% (inactive)	102% (active)	inactive	inactive	inactive	inactive
O=C(NC1CCC(CN2CCC(c3c[nH]c4ccccc34)CC2)CC1)c1cc2ccccc2o1 (centres undefined)	14% (inactive)	34% (inactive)	4% (inactive)	94% (active)	inactive	inactive	inactive	inactive
CC[C@H]1CN2CC[C@H]1C[C@H]2[C@H](O)c1cc(N2CCCC(CO)C2)nc2ccc(OC)cc12 (some centres undefined)	99% (active)	11% (inactive)	2% (inactive)	100% (active)	inactive	inactive	inactive	inactive
CC[C@H]1CN2CCc3cc(OC)c(OC)cc3[C@@H]2C[C@@H]1C[C@H]1NCCc2c1cc(OC)c(O)c2I	101% (active)	54% (active)	-4% (inactive)	101% (active)	inactive	inactive	inactive	inactive
COc1ccc(C=CC(=O)N2CCC(CN3CCC(c4c[nH]c5ccccc45)CC3)CC2)cc1OC	4% (inactive)	20% (inactive)	0% (inactive)	94% (active)	inactive	inactive	inactive	inactive
CCOC(=O)c1c(C)n(C2CCCCCC2)c2cc(Br)c(O)cc12	45% (inactive)	-1% (inactive)	-1% (inactive)	87% (active)	inactive	inactive	inactive	inactive
COc1ccc(OC)c(CNCC(O)c2cc(C(F)(F)F)cc(C(F)(F)F)c2)c1 (centres undefined)	100% (active)	7% (inactive)	6% (inactive)	92% (active)	inactive	inactive	inactive	inactive
COC(=O)c1ccc(C[C@@H](C)NC[C@H](O)c2cccc(C(F)(F)F)c2)cc1	93% (active) and 87% (active)	1% (inactive) and -5% (inactive)	-6% (inactive) and -2% (inactive)	97% (active)	inactive	inactive	inactive	inactive
CC(C)N(C)C(=O)n1cnc(S(=O)(=O)C2C[C@@H]3CC[C@H]2C3)n1 (some centres undefined)	96% (active)	26% (inactive)	6% (inactive)	97% (active)	inactive	inactive	inactive	inactive
O=C(Nc1ccc(CN2CCC(c3c[nH]c4ccc(O)cc34)CC2)cc1)c1ccc(-c2ccccc2)cc1	100% (active)	33% (inactive)	1% (inactive)	100% (active)	inactive	inactive	inactive	inactive
O=C(NC1CCC(CN2CCC(c3c[nH]c4ccccc34)CC2)CC1)c1cc2cccc([N+](=O)[O-])c2[nH]1 (centres undefined)	101% (active)	36% (inactive)	-1% (inactive)	103% (active)	inactive	inactive	inactive	inactive
COc1ccc(C[C@H](C)NC[C@H](O)c2cccc(Cl)c2)cc1F	75% (active)	6% (inactive)	-2% (inactive)	89% (active)	inactive	inactive	inactive	inactive
O=C(NC1CCC(CN2CCC(c3c[nH]c4ccccc34)CC2)CC1)c1cc(-c2ccccc2Cl)oc1C(F)(F)F (centres undefined)	7% (inactive)	24% (inactive)	4% (inactive)	99% (active)	inactive	inactive	inactive	inactive
CCCCCCC(C)(C)c1cc(O)c2c3c(c(=O)oc2c1)CCN(Cc1ccccc1)C3	99% (active)	3% (inactive)	6% (inactive)	100% (active)	inactive	inactive	inactive	inactive
O=C(Nc1ccccc1C(F)(F)F)NC1CCC(CN2CCC(c3c[nH]c4ccccc34)CC2)CC1 (centres undefined)	12% (inactive) and 42% (inactive)	34% (inactive) and 46% (inactive)	-3% (inactive)	86% (active) and 96% (active)	inactive	inactive	inactive	inactive
CCCCCC(C)C(C)c1cc(O)c2c3c(c(=O)oc2c1)CN(Cc1ccccc1)CC3 (centres undefined)	47% (inactive)	4% (inactive)	-2% (inactive)	99% (active)	inactive	inactive	inactive	inactive
CS(=O)(=O)Nc1ccc2[nH]cc(C3CCN(CC4CCN(C(=O)/C=C/c5ccc(Cl)c(Cl)c5)CC4)CC3)c2c1	92% (active)	27% (inactive)	-5% (inactive)	101% (active)	inactive	inactive	inactive	inactive
CN1C(=O)[C@H](NC(=O)[C@@H](Cc2ccccc2)NC(=S)Nc2ccccc2)N=C(c2ccccc2)c2ccccc21	23% (inactive)	-8% (inactive)	-1% (inactive)	86% (active)	inactive	inactive	inactive	inactive
